Screening data (PubChem)
Shown are actives, neighbours in structure and some others; about 22% of the full set was active somewhere.
Cycloheximide cs: Cycloheximide Counterscreen for Small Molecule Inhibitors of Shiga Toxin; max response, %; actives 12% (n = 300,000); cell reporter, cycloheximide protein synthesis inhibition counterscreen; in the data active = max response mostly above about 13%, no sharp cut-off; inactive = mostly below about 14%; also: read at 38.3 µM for the half of the compounds with a filed dose; 0% is about no effect
Shiga toxin inh: A qHTS for Small Molecule Inhibitors of Shiga Toxin. Vero cells, Shiga toxin protein synthesis inhibition reporter. inhibition, % at 38.7 µM. actives 9.2% (n = 290,000). AID 2315, 2010; in the data active = inhibition mostly above about 28%, no sharp cut-off; inactive = mostly below about 43%; also: 0% is about no effect
LmPK inh: qHTS Assay for Inhibitors of Leishmania Mexicana Pyruvate Kinase (LmPK). purified LmPK, Kinase-Glo ATP luminescence, 1 h. actives 0.37% (n = 290,000). AID 1721, 2009. Potency, µM (series often up to 57.5 µM), without a hit: at the highest dose activity change, negative = inhibition, actives largely listed as inhibitors; also: potency is read from the fitted curve at half-maximal effect; % is scaled to controls: 0 for no effect and ±100 for the full control effect
Target sequence (Q27686 whole entry, looked up): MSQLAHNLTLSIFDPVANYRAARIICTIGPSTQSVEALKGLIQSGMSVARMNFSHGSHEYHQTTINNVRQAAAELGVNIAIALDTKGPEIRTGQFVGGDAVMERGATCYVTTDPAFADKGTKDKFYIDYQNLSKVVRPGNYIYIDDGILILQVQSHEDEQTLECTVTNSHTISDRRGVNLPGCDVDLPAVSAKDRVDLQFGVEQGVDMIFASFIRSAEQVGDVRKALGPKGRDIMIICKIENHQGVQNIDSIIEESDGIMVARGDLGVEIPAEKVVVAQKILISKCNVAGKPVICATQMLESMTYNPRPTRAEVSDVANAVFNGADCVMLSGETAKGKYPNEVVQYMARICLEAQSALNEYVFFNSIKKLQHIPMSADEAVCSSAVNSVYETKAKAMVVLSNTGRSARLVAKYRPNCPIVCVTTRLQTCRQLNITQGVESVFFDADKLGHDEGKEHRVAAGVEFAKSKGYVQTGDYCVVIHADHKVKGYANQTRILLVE
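ATP generated from ADP (0.1 mM) and PEP (0.5 mM) by 0.1 nM LmPK over 1 h at room temperature (pH 7.2 imidazole buffer) was detected by coupled luciferase luminescence. Values were normalized to uninhibited and no-enzyme wells.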
Pf growth 96h: Primary qHTS for delayed death inhibitors of the malarial parasite plastid, 96 hour incubation | P. falciparum luciferase reporter growth, 96 h | Potency, µM (doses to about 28.7 µM), inactives show at the top dose activity change, negative = inhibition, hits mostly inhibitors | actives 6.9% (n = 320,000); also: potency is read from the fitted curve at half-maximal effect; % is scaled to controls: 0 for no effect and ±100 for the full control effect
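P. falciparum expressing integrated firefly luciferase grown in erythrocytes (2% hematocrit, 0.05% parasitemia final) with compounds for 96 hours at 37 C, 5% CO2. Growth inhibition read as loss of luminescence after adding luciferase detection reagent.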
Pf growth 48h: Primary qHTS for delayed death inhibitors of the malarial parasite plastid, 48 hour incubation; Potency, µM (top dose mostly 28.7 µM), without a hit: at the top dose activity change, negative = inhibition, most hits filed as inhibitors; actives 5.9% (n = 310,000); P. falciparum luciferase growth in erythrocytes, 48 h; also: potency is read from the fitted curve at half-maximal effect; % is scaled to controls: 0 for no effect and ±100 for the full control effect
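Luciferase-expressing P. falciparum in infected erythrocytes (2% hematocrit, 0.1% parasitemia final) in RPMI 1640/0.5% Albumax were exposed to compound for 48 hours at 37 C, 5% CO2; growth read as luminescence.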
The depositor's hits bear a star; u = inconclusive; x = no result shown. Unless noted, calls follow the shape of the dose curve; as a rule, active = well fitted inhibition curve with a large enough effect; inconclusive = small, poorly fitted or top-dose-only effect, or another doubt; inactive = no such curve, though single readings can be large or run the other way.

SMILES | Cycloheximide cs | Shiga toxin inh | LmPK inh | Pf growth 96h | Pf growth 48h
Cc1ccccc1OCC(=O)N/N=C/c1ccc([N+](=O)[O-])o1 | -1 | 27 | -4% | 2.1µM* | 5.2µM*
CCCS(=O)(=O)N1CCN(S(=O)(=O)c2ccccc2)CC1 | -3 | -7 | -6% | u | 7%
O=C(Cc1cccc(NC(=O)C2CCCN(C(=O)C3CCC3)C2)c1)Nc1cccc(C(=O)N2CCCC2)c1 (stereo not drawn) | x | x | x | 2.3µM* | u
COc1ccc(/C=C/C(=O)Nc2cc(=O)n(C)c(=O)n2C)cc1 | 31* | 21 | -3% | 0% | 42%
CC(C)OC(=O)Nc1ccc2nc(-c3cscn3)[nH]c2c1 | x | x | x | -21% | -18%
Cc1cc(Cl)ccc1NC(=S)NCCC(c1ccccc1)c1ccccc1 | 11* | -5 | 2% | u | u
COc1cc(C2SCCS2)cc(Br)c1Oc1ncccc1[N+](=O)[O-] | 2 | -8 | 7% | u | -1%
Cc1cccc[n+]1CC(=O)N1c2ccccc2Sc2ccccc21 | -1 | 1 | 1% | 0% | 3.7µM*
COc1ccc(OC)c(NC(=O)COc2coc(CN3CCc4ccccc43)cc2=O)c1 | x | x | x | u | 10µM*
CCOC(=O)CSc1nnc(Cn2c(=O)sc3ccccc32)n1-c1ccccc1C | 5 | 10 | 3% | 15µM* | 4%
O=C(O)c1ccccc1N1C(=O)c2cccc3cccc(c23)C1=O | -2 | 15 | -11% | 8.3µM* | 15%
COc1ccccc1CN(C)C(=O)c1cc(-c2cc(OC)c(OC)c(OC)c2)nc2ccccc12 | -2 | -2 | -6% | u | u
O=S(=O)(c1ccccc1F)N1CCN(CCc2ccccc2)CC1 | 1 | 5 | -11% | 32% | 0%
COC(=O)c1ccc(/C=C/C(=O)c2cccc(OC)c2)cc1 | 70* | 52* | -20% | -9% | 1%
COc1cc(Br)ccc1C1CC(=O)C(C)C(c2ccc(Br)cc2OC)N1 (stereo not drawn) | -8 | 12 | -5% | 24% | x
CS(=O)(=O)N1CCC(C(=O)NCc2ccc(Cl)cc2)CC1 | -1 | -5 | -9% | 39% | 2.3µM*
Nn1c(COc2ccccc2)nc2ccccc2c1=O | 48* | 57* | -16% | -2% | 99%
Cc1ccc(NS(=O)(=O)c2cccc3nsnc23)cc1[N+](=O)[O-] | -3 | -15 | 6% | 1% | u
COc1cc(OC)cc(C(=O)Nc2ccc(N3CCN(C(=O)c4cccs4)CC3)cc2)c1 | -2 | -23 | -3% | 8% | u
Cc1cc(C)c(S(C)(=O)=O)c(Oc2ccc(C(C)(C)C)cc2)n1 | 5 | 11 | -1% | u | u
Cc1cc2c([nH]c3ccccc32)c2c1OC(C)(C)C=C2 | 47* | 87* | 3% | -26% | 141%
CCCCN(CCCC)c1cc(C)nc(-c2ccccc2O)n1 | 12 | -6 | -3% | u | -10%
COC1=C(Nc2ccccc2)C(=O)c2ccccc2C1=O | 19* | 23* | -15% | 1.9µM* | 5.9µM*
COc1cccc(C=NCCNC(=O)c2nonc2N)c1O | 1 | 8 | -15% | u | -14%
CCCCNc1nc(-c2ccccc2)nc(-n2ccnc2)n1 | -5 | -7 | 13% | 0% | x
SMILES | Cycloheximide cs | Shiga toxin inh | LmPK inh | Pf growth 96h | Pf growth 48h
O=C(Nc1cccc2nsnc12)c1ccc(F)cc1 | 30* | 50* | -1% | x | 36%
CN(C)c1ccc(-c2nnc(-c3cccs3)o2)cc1 | 11 | 34 | 4% | u | 337%
O=c1ccc(-c2ccccc2)nn1Cc1ccc(F)cc1Cl | -2 | -2 | 0% | -6% | -12%
O=C(Nc1ccc(Br)cn1)c1ccc(COc2c(F)c(F)cc(F)c2F)o1 | x | x | x | 5% | 27%
CCN(CC)S(=O)(=O)c1cccc(NC(=O)COC(=O)C2COc3ccccc3O2)c1 (stereo not drawn) | -1 | -6 | 2% | 17% | -1%
Cc1cc(NC(=O)c2cc3ccccc3o2)ccc1NC(=O)c1ccccc1 | 13* | 53 | 3% | -24% | 16%
Cn1c2c(c(=O)n(C)c1=O)C1(C(=O)Nc3ccccc31)C(C#N)=C(N)O2 (stereo not drawn) | -3 | -5 | -7% | 8.3µM* | 10µM*
Cc1noc(C)c1C(=O)NC1=NCCS1 | 5 | 19 | -7% | -25% | -14%
COc1ccc(-n2ncc3c(N4CCC(C)CC4)ncnc32)cc1 | 20* | 26* | 1% | 369% | 311%
